The whole screen tested about 59,000 compounds, of which about 6,500 (11%) were called active. Not shown: some 15% with an inconclusive outcome. Cut-off read from the data, not from the text of the source: active = max dye-equivalent concentration above about 10 nM; inconclusive = mostly about 1.1 nM to 9.6 nM; inactive = weaker than that. Only a selection was taken, and actives are over-represented in it overall.

The test is described as follows: qHTS Assay for Spectroscopic Profiling in A350 Spectral Region. As to conditions: Compound autofluorescence, 340/450 nm, Alexa 350 dye-equivalents; stronger effect = higher value. In general terms: Quantitative high-throughput screening tests each substance at several concentrations.
On to `CCCCOC(=O)c1[nH]c(C)c(C(=O)OC)c1C`, for which the max dye-equivalent concentration was 450 nM (active). The same measure for `Cc1cccc(-n2nc3c(c2NC(=O)c2ccc(Br)o2)CSC3)c1C`: “inactive”; for `CCOP1(=O)C=C(C(C)(C)C)OC1c1ccc(F)cc1` (configuration not stated): “inactive”. For `CCn1ccnc1C[C@@H]1COc2ccccc2O1` the value was “inactive”; for `N#CCSc1nc2ccccc2c(=O)n1-c1ccccc1`, “inactive”; for `O=C(c1ccccc1-c1ccccc1)N1CCOCC1`, “inactive”. For `COC(=O)c1cnn2c(C(F)(F)F)cc(-c3ccco3)nc12` the value was 870 nM (active); for `Cn1cccc1C(=O)NC(=O)COC(=O)Cc1coc2ccc3ccccc3c12`, 38 nM (active); for `CC1CCc2sc3nc(N4CCN(CCO)CC4)n4ncnc4c3c2C1` (configuration not stated), “inactive”. On to `Clc1cccc(Cl)c1Cn1nnc(-c2cccs2)n1`, for which the max dye-equivalent concentration result was “inactive”. For `COc1ccc(C2N=C(N)N=C(N)N2c2ccccc2)cc1OC` (configuration not stated) the value was “inactive”; for `CC(NC(=O)c1cc(-c2ccccc2)on1)c1ccccc1` (configuration not stated), “inactive”. The same measure for `Cc1cnc(CNc2ncncc2-c2ccccc2Cl)cn1`: “inactive”; for `CCNCc1cc2cc(C)ccc2[nH]c1=O`: 53 nM (active); for `O=c1c2[nH]c3ccc(Cl)cc3c2ncn1Cc1ccccn1`: “inactive”. As to `Cc1ccc(-c2noc(CSc3nnc(-c4ccccc4)n3C)n2)cc1`, the max dye-equivalent concentration result was “inactive”. For `COc1ccc(-c2nnc(SCC(=O)c3cccs3)o2)c(OC)c1` the value was “inactive”. For the molecule `Clc1ccc(C=Nc2ccc3c(c2)Cc2ccccc2-3)c(Cl)c1`, the max dye-equivalent concentration entry is “inactive”. As to `O=C(Nc1ccc(F)cc1)c1cccnc1N1CCOCC1`, the max dye-equivalent concentration entry was “inactive”.

For the molecule `CNc1cc(-c2c(C)noc2C)ncn1`, the max dye-equivalent concentration result was “inactive”.

Consider `COc1ccc(C(=O)CSc2nnc(COc3ccccc3)n2Cc2ccco2)cc1`, for which the max dye-equivalent concentration result is “inactive”. Regarding `COc1ccc2[nH]c3c(=O)n(Cc4ccco4)cnc3c2c1`, the max dye-equivalent concentration is 55 nM (active). For `CN(C)c1nc2n(c(=O)n1)CCO2` the value was “inactive”; for `COc1ccc(CCn2c(-c3ccco3)nc3nc4ccccc4nc32)cc1OC`, 11 nM (active); for `O=C(c1ccncc1)N1CCC2(CCN(Cc3cc(C(F)(F)F)cc(C(F)(F)F)c3)CC2)CC1`, “inactive”.

Regarding `CCCCC(=O)Nc1ccc(C(=O)NCCCn2ccnc2)cc1`, the max dye-equivalent concentration entry is “inactive”.

As to `CC(=O)N1CCC2(CCCN(c3ncccn3)C2)CC1`, the max dye-equivalent concentration entry was “inactive”. For `O=C(O)CN(Cc1ccco1)S(=O)(=O)c1ccc(F)cc1` the value was “inactive”; for `Cc1cccc(-c2noc(-c3ccc(F)cc3)n2)c1`, “inactive”; for `CN1CCN(c2ncc3nc(-c4ccc(Cl)cc4)c(=O)n(-c4ccccc4)c3n2)CC1`, 53 nM (active). The same measure for `COC(=O)C1=C(C)NC(=O)NC1/C=C/c1ccccc1` (configuration not stated): “inactive”; for `Cn1c(=O)[nH]c(=O)c2c1nc(NCCCn1ccnc1)n2Cc1cccc(Br)c1`: “inactive”; for `COc1cc(C(=O)Nc2oc(-c3ccccc3)c(-c3ccccc3)c2C#N)cc(OC)c1OC`: 11 nM (active). For `COc1cccc(Cn2c(=O)c(-c3cc(F)cc(F)c3)nc3cnc(OC)nc32)c1` the value was “inactive”; for `Cc1csc(NC(=O)C2CCCN2C(=O)OCC(C)C)n1` (configuration not stated), “inactive”.

For the molecule `CCOC(=O)Cc1csc(NC(=O)C(C)(C)C)n1`, the max dye-equivalent concentration entry is “inactive”. For `O=C(Cn1cc(C(=O)c2cccs2)c2ccccc21)NCc1cccs1` the value was 25 nM (active). The same measure for `COC(=O)c1sc(NC(=O)c2csc3c2CCCC3)nc1C`: “inactive”; for `C=CCn1c(N)c(S(=O)(=O)c2cccs2)c2nc3ccccc3nc21`: 5300 nM (active).

In the case of `O=C(CSc1nc2ccccc2o1)N1CCN(c2ccccc2)CC1`, the max dye-equivalent concentration result is “inactive”. For `COc1ccc(OC)c(C(c2nnnn2C(C)(C)C)N2CCc3ccccc3C2)c1` (configuration not stated) the value was “inactive”. For `Cc1ccc(C)c(NS(=O)(=O)c2cc(Br)cnc2N)c1` the value was “inactive”.

As to `Cc1ccc(S(=O)(=O)N2CCOCC2)cc1C(=O)NCc1ccc(F)cc1`, the max dye-equivalent concentration entry was “inactive”. The same measure for `CC(=O)N=c1ncn(CC(COC(C)=O)OC(C)=O)c2nc[nH]c12` (configuration not stated): “inactive”. `CCCCN(CCCC)C(=O)CCS(=O)(=O)c1ccc2c(c1)n(C)c(=O)c(=O)n2C`: the max dye-equivalent concentration result is “inactive”. Turning to `CC(=O)NC(Cc1ccc(F)cc1)C(=O)O` (configuration not stated), the max dye-equivalent concentration result is “inactive”. For `CCCc1nnc(NC(=O)CN2C(=O)c3ccccc3S2(=O)=O)s1`, the max dye-equivalent concentration entry was “inactive”. The same measure for `O=C(Nc1cccc(F)c1)N1CC2(CCN(C(=O)c3cnccn3)CC2)C1`: “inactive”; for `COc1ccc(N2C(=O)c3cccc4cccc(c34)C2=O)nn1`: 160 nM (active); for `COc1ccc(C(=O)NC(=O)CSc2nnc(-c3ccco3)n2-c2ccccc2)cc1`: “inactive”. Take `COc1cc([C@H]2c3cc4c(cc3[C@@H](O[C@@H]3O[C@H]5CO[C@@H](C)O[C@]5(O)C[C@H]3O)[C@@H]3COC(=O)[C@H]23)OCO4)cc(OC)c1O`: the max dye-equivalent concentration result is “inactive”.

`Fc1ccc2nc(N3CCCCC3)sc2c1`: the max dye-equivalent concentration entry is “inactive”. For `Cc1ccc(NC(=O)CCN2CCc3ccccc3C2)cc1` the value was “inactive”; for `NC1(C(=O)OCc2ccccc2)CCCC1`, “inactive”.

For `O=C(c1cccnc1NCc1ccccc1)N1CCOCC1`, the max dye-equivalent concentration entry is “inactive”. In the case of `CCOC(=O)Cn1c(SC)nc2sc3c(c2c1=O)CC(C)(C)OC3`, the max dye-equivalent concentration entry was “inactive”. As to `Cc1cc(C)c2c(n1)nn1c(-n3ccnc3)cc(C)nc21`, the max dye-equivalent concentration was 260 nM (active).

As for `COc1ccc2nc(NC(=O)c3ccc(Br)s3)sc2c1`, the max dye-equivalent concentration is 550 nM (active). The same measure for `COc1cc(C2C(C#N)=C(C)NC3=C2C(=O)CC(C)(C)C3)ccc1O` (configuration not stated): 17 nM (active); for `CCOc1cc2c(cc1OCC)C(C(=O)O)C(c1ccc(OC)c(O)c1)N(C)C2=O` (configuration not stated): “inactive”; for `CCCCN(CC)CCCNC(=O)CS(=O)(=O)Cc1nc(-c2cccc(OC)c2)oc1C`: “inactive”. As for `O=C(NC1CCCCC1)C1c2ccccc2C(=O)N1Cc1ccco1` (configuration not stated), the max dye-equivalent concentration entry was “inactive”. For `O=C(COc1ccccc1F)NC1CC1` the value was “inactive”; for `CC(=O)C1C(c2cccc(Oc3ccccc3)c2)NC(=O)NC1(O)C(F)(F)F` (configuration not stated), “inactive”. For `O=C(CN1C(=O)CCC1=O)Nc1ccc(S(=O)(=O)N2CCOCC2)cc1` the value was “inactive”; for `Cc1ccn2cc(C(=O)NC3CCN(Cc4ccccc4)CC3)nc2c1`, “inactive”. For `CC(C)NC(=O)N1CC[C@@]2(CCCN(C(=O)c3cccn3C)C2)C1` the value was “inactive”; for `O=C(CC1Nc2ccccc2NC1=O)Nc1ccccc1` (configuration not stated), 100 nM (active). For `Cc1ccc(-c2csc3nnc(SCC(=O)NCc4ccco4)n23)cc1`, the max dye-equivalent concentration entry is “inactive”. The same measure for `Cc1cc(C(=O)NCCCc2ccccc2)no1`: “inactive”.

`COc1ccc(-n2c(C)cc(C(=O)CSc3nnc(-c4cccs4)o3)c2C)cc1`: the max dye-equivalent concentration entry is “inactive”. The same measure for `Cn1c(=O)c2c(nc(CN3CCOCC3)n2Cc2ccccc2)n(C)c1=O`: “inactive”. For `COc1ccc(N2C(=O)CCC(C(=O)Nc3ccccn3)C2c2ccc(OC)c(OC)c2)cc1` (configuration not stated) the value was “inactive”; for `C=CCn1c2ccccc2c2nnc(SC(CC)C(=O)Nc3nc(C)c(C(=O)OCC)s3)nc21` (configuration not stated), 56 nM (active). Turning to `Cn1c(=O)cc(SCC(=O)N2CCN(C(=O)c3ccco3)CC2)c2ccccc21`, the max dye-equivalent concentration entry is “inactive”. For `COCC(C)NC(=O)c1ccc(Cl)c(Cl)c1` (configuration not stated) the value was “inactive”. The same measure for `N=C(CC(=O)Nc1ccccn1)c1ccccc1`: “inactive”; for `COc1cc(-c2nn3c(-c4cccc(C)c4)nnc3s2)cc(OC)c1OC`: 2600 nM (active); for `CCC(C)(C)n1nnnc1C(c1cccs1)N1CCN(Cc2ccccc2)CC1` (configuration not stated): “inactive”. The same measure for `FC(F)(F)c1ccccc1-c1nc(-n2ccnc2)c2ccccc2n1`: “inactive”; for `C=CCNC(=O)C12CC3CC(C1)CC(C(=O)NCC=C)(C3)C2`: “inactive”; for `O=C(Oc1ccc2c(c1)CN(Cc1ccccc1)CO2)c1ccccc1`: “inactive”. As for `Cc1cc(C)cc(NC(=O)C2CCN(c3nc(C)cc(C)n3)CC2)c1`, the max dye-equivalent concentration entry was “inactive”. For `COc1ccc(C2CC(c3ccc(C)cc3)Nc3nc(N)nn32)cc1` (configuration not stated) the value was 2800 nM (active); for `CCCCCNC(=O)Cc1ccc(OC)cc1`, “inactive”; for `NC(=O)C1(N2CCCCC2)CCN(C(=O)c2ccc(C#Cc3ccccc3)o2)CC1`, “inactive”. For `CCOc1cc(C)c(Cl)cc1S(=O)(=O)n1nnc2ccccc21` the value was “inactive”; for `CCN1C(=O)/C(=C\N2CCN(c3ccccc3)CC2)SC1=S`, “inactive”; for `CCC(=O)Nc1sc(C(=O)N2CCCCC2)c(C)c1C#N`, “inactive”. As for `COc1ccccc1-n1cnc2cc(NS(=O)(=O)c3ccccc3)ccc21`, the max dye-equivalent concentration result is “inactive”. The same measure for `C/C(N)=C(\C#N)C(=O)NCCc1ccccn1`: 12 nM (active). Take `O=C(c1cccs1)N1CCCC(c2nc(-c3ccc(F)cc3)no2)C1` (configuration not stated): the max dye-equivalent concentration result is “inactive”. For `O=C(Nc1cnccn1)c1cccnc1` the value was “inactive”; for `CCN(Cc1ccncc1)C(=O)c1cccc(S(=O)(=O)N2CCOCC2)c1`, “inactive”; for `CC(Cc1cccs1)NC(=O)NC1CCCCC1` (configuration not stated), “inactive”.

As for `Cc1ccccc1N1C(=O)C2ON(c3ccccc3)C(c3ccncc3)C2C1=O` (configuration not stated), the max dye-equivalent concentration result is “inactive”. Turning to `O=C(CSc1nnc(-c2cccs2)n1-c1ccccc1)NCc1ccco1`, the max dye-equivalent concentration was 11 nM (active). For `Cc1nc2nc3c(cn2n1)C(=O)CC(c1ccccc1)C3` (configuration not stated) the value was “inactive”. For `CC(C(=O)O)N1C(=O)c2cccc3cccc1c23` (configuration not stated) the value was 14 nM (active); for `C=CCNC(=O)CCCC(=O)NCC=C`, “inactive”. For `Cc1cc(C)n(-c2ccc(Cl)c(C(=O)O)n2)n1`, the max dye-equivalent concentration entry is “inactive”. `COC(=O)[C@H](C)NC(=O)Nc1ccc(OC(F)(F)F)cc1`: the max dye-equivalent concentration entry was “inactive”.

In the case of `O=C(COc1cccc(-n2cnnn2)c1)NCCC1=CCCCC1`, the max dye-equivalent concentration result was “inactive”. The same measure for `O=C(c1ccc2c(c1)C(=O)N(c1ccc(Cl)cc1)C2=O)N1CCN(c2ccccn2)CC1`: “inactive”; for `Cc1cccc(N)c1SC1CCCCC1O` (configuration not stated): “inactive”; for `COc1ccc(C[C@H](N)C(=O)N[C@@H]2[C@H](O)[C@H](n3cnc4c(N(C)C)ncnc43)O[C@@H]2CO)cc1`: “inactive”.

Turning to `Cc1nc2ccc(NC(=O)N3CCC(c4ccccc4)C3)cc2nc1C` (configuration not stated), the max dye-equivalent concentration is 410 nM (active).
